Activity calls are given as the source filed them. How the source made its calls: active means hit-call score of the fitted dose curve at least 0.9, where 1 is the maximum; inactive means score below 0.9.
Experiment: ATG_PXRE_CIS: Attagene CIS-FACTORIAL HepG2 Assay for human Pregnane X Receptor Element (PXRE) (AID 2282957)
Details: HepG2 Attagene CIS-FACTORIAL PXRE reporter, mRNA; actives raise or lower the signal
Outline: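 Transiently transfected HepG2 cells were dosed and incubated for 24 h. RNA was then isolated, DNase-treated, reverse-transcribed and reporter sequences amplified. Labeled, HpaI-digested fragments were quantified by capillary electrophoresis against DMSO.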

outcome, inactive:
CC1(C)S[C@@H]2[C@H](NC(=O)[C@H](N)c3ccccc3)C(=O)N2[C@H]1C(=O)O
CCC(C)(CCC(C)C)C(=O)O (stereo not given)
Cc1cc(C)c(S(=O)(=O)O)cc1N=Nc1cc(S(=O)(=O)O)c2ccccc2c1O
Clc1ccccn1
NCc1ccccc1
O=[N+]([O-])c1ccc2nc[nH]c2c1
CCCCn1cc[n+](C)c1
CC(C)CC(=O)O
C[Si](C)(C)O[Si](C)(C)O[Si](C)(C)C
Cc1cc(O)cc(C)c1Cl
CC(O)(P(=O)(O)O)P(=O)(O)O
Cc1ccccc1S(N)(=O)=O
CCCOCCC
CN(C)CCC(c1ccc(Cl)cc1)c1ccccn1 (stereo not given)
F[B-](F)(F)F
COCCCN
COc1ccccc1OCC(O)CO (stereo not given)

AC50, active:
CCCc1c(OCCCCc2nn[nH]n2)ccc(C(C)=O)c1O 27.4 µM
CCCCCCOC(=O)CCCCCCCC(=O)OCCCCCC 71.6 µM
O=C(O)Cc1c[nH]c2ccccc12 35.4 µM
CCCCCCCCCCC1CO1 (stereo not given) 27 µM
CC(C)n1c(/C=C/[C@@H](O)C[C@@H](O)CC(=O)O)c(-c2ccc(F)cc2)c2ccccc21 3.98 µM
CC1=C(CC=O)C(C)(C)CCC1 0.734 µM
CN(C)CCCN1c2ccccc2CCc2ccc(Cl)cc21 5.14 µM
C[C@H]1C[C@H]2[C@@H]3CCC4=CC(=O)C=C[C@]4(C)[C@@]3(F)[C@@H](O)C[C@]2(C)[C@@]1(O)C(=O)CO 9.62 µM
OCCN(CCO)c1cccc(Cl)c1 52.4 µM
O=C(O)c1nc(Cl)c(Cl)c(Cl)c1Cl 73 µM

Experiment: ATG_PPRE_CIS: Attagene CIS-FACTORIAL HepG2 Assay for human Peroxisome Proliferator-activated Response Element (PPRE) (AID 2282958)
Details: HepG2 PPRE cis-element reporter, Attagene transcription factor profiling; actives raise or lower the signal
Outline: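 HepG2 cells transiently transfected with multiplexed cis-element reporter units measure endogenous transcription factor activity. After 24 h compound exposure, reporter mRNA is quantified by RT-PCR, 6-FAM labeling, HpaI digestion and capillary electrophoresis; bidirectional fits are made against DMSO baseline.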

outcome, inactive:
CC1(C)S[C@@H]2[C@H](NC(=O)[C@H](N)c3ccccc3)C(=O)N2[C@H]1C(=O)O
Cc1cc(C)c(S(=O)(=O)O)cc1N=Nc1cc(S(=O)(=O)O)c2ccccc2c1O
c1cc(N(CC2CO2)CC2CO2)ccc1Cc1ccc(N(CC2CO2)CC2CO2)cc1 (stereo not given)
CCCCCCCCCCC1CO1 (stereo not given)
O=[N+]([O-])c1ccc2nc[nH]c2c1
CC(C)CC(=O)O
C[Si](C)(C)O[Si](C)(C)O[Si](C)(C)C
OCCOCCOCCOCCOCCO
CC(C)CC(=O)CC(C)CC(C)C (stereo not given)
CCCOCCC
COC(OC)C(C)c1ccccc1 (stereo not given)
COCCCN
CC(=O)c1nccs1
COc1ccccc1OCC(O)CO (stereo not given)
OCCN(CCO)c1cccc(Cl)c1

AC50, active:
CCCc1c(OCCCCc2nn[nH]n2)ccc(C(C)=O)c1O 2.26 µM
Cc1cc(O)cc(C)c1Cl 37.1 µM
CC(C)n1c(/C=C/[C@@H](O)C[C@@H](O)CC(=O)O)c(-c2ccc(F)cc2)c2ccccc21 36.3 µM
